# Source: PubChem BioAssay
# This is a sample that favours compounds with a hit; in the whole collection about 3.5% have one here.
# MITF inh: MITF inhibitors, primary screen, biochemical, AlphaScreen, human; 0.91% of 650,000 active; AlphaScreen MITF homodimerization, bead proximity signal; AID 1259374, 2018; Microphthalmia-associated transcription factor (Homo sapiens), O75030; inhibition, % at 2.6 µM; in the data active means inhibition above about 50%;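 further: 0% = vehicle wells with protein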
# TEAD-YAP inh: TEAD-YAP interaction inhibition, primary screen, TEAD-YAP interaction inhibitor project, luminescence, HEK-TIYL cells | TEAD-Gal4/YAP UAS-luciferase luminescence | inhibition, % at 9.12 µM | 1.4% of 640,000 active; in the data active means inhibition above about 32%;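 further: 0% = median of test compound wells and 100% = reference inhibitor wells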
# GPR151 ag: activators of human GPR151, primary screen, cell-based, PathHunter beta-arrestin, luminescence. activation, % at 11.2 µM. PathHunter beta-arrestin GPR151 cells. G-protein coupled receptor 151 (Homo sapiens), Q8TDV0. 1% of 650,000 active; in the data active means activation above about 4.9%;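 further: 0% = median of compound wells and 100% = cells with positive control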
# Target sequence (Q8TDV0 whole entry, looked up): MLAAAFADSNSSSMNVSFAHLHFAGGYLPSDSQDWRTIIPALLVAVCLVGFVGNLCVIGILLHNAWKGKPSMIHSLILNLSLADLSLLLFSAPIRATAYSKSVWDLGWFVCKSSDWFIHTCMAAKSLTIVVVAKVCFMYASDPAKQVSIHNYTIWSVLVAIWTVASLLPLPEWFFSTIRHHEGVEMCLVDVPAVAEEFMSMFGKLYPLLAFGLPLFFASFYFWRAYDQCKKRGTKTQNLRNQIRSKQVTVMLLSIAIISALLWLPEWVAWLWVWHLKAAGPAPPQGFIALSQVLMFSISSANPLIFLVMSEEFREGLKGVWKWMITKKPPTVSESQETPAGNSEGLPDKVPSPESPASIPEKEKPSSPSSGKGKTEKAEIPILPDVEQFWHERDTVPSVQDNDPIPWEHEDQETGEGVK
# FBW7 activator: FBW7 E3 ligase activators, primary screen, biochemical, AlphaScreen, human; AlphaScreen FBW7–phospho-cyclin E peptide binding, activator screen; normalized activity (activation), % at 26.1 µM; 0.13% of 650,000 active; AID 1259310, 2017; in the data active means normalized activity above about 1.9%;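 further: purified mutant Fbw7 with reduced substrate affinity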
# GPR151 confirm: GPR151 activators, triplicate retest, confirmation, cell-based, PathHunter beta-arrestin, luminescence; shares compounds with GPR151 ag; activation, % at 11.2 µM; AID 1508609, 2020; GPR151 PathHunter beta-arrestin cells, 90 min; % of EA-reagent control over plate median; 6,700 tested, under 10 active;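 active means mean percent activation across replicates above the confirmation screen cutoff of 4.91%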
# GPR119 ag: GPR119 activators in beta-arrestin cells, counter-screen for GPR151 activator project, cell-based, PathHunter beta-arrestin, luminescence, triplicate; 0.3% of 6,700 active; 90 min; 0 = compound-well median, 100 = enzyme-acceptor control; activation, % at 11.2 µM; shares compounds with GPR151 ag;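 active means mean percent activation in the counterscreen above 29.09%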;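 further: counterscreen on off-target GPR119 to flag nonselective hits from the GPR151 activator screen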
# Starred values were filed as active, the others as inactive; . = not tested or not shown; ! = not confirmed by another sample.
SMILES,MITF inh,TEAD-YAP inh,GPR151 ag,FBW7 activator,GPR151 confirm,GPR119 ag
Cc1nc(NCCCN2CCOCC2)cc(-c2cncc(-c3cc4ccccc4s3)c2)n1,-7,-14,1,0,.,.
CCOc1ccc2[nH]c(C)c(CN(C)C)c(=O)c2c1,-1,-4,6.8*,0,0,4
CC(C)CCCC(C)C1CCC2C3CC=C4CC(OC(=O)c5cccnc5)CCC4(C)C3CCC12C (stereo not drawn),4,-1,0,0,.,.
CC(C)(C)c1[nH]nc2c1C(c1ccsc1)C(C#N)=C(N)O2 (stereo not drawn),7,2,6.6*,0,1,2
O=C(NN=C1CCCCC1)C(O)(c1ccccc1)c1ccccc1,-1,6,9.9*,0,3,14
O=C(c1sccc1-n1cccc1)N1CCCC1,5,12,0,0,.,.
COc1ccc(S(=O)(=O)N(C)C)c(Cl)c1Cl,1,-43,16*,0,1,9
CCC(=O)N=c1sc2cc(F)cc(F)c2n1C,12,2,8.1*,0,0,-3
COc1ccc(-n2nnc3c(N4CCN(C(=O)CC5CCCCC5)CC4)ncnc32)cc1,1,-3,2,0,.,.
Brc1ccc(C2Nc3c(I)cccc3C3C=CCC32)cc1 (stereo not drawn),10,11,-2,0,.,.
COc1ccc(N2CCN(Cc3ccc(OC)cc3OC)CC2)cc1,39,-14,0,0,.,.
CC(C)C(=O)N(CC(=O)Nc1sc2c(c1C(N)=O)CCCC2)Cc1ccccc1,-2,6,7.1*,0,0,7
CCO/C=C(\C(=O)Nc1ccc(Br)cc1)C(=O)OCC,-2,-5,3,0,.,.
CCn1ncc(CNC(=O)c2cc3nc(-c4ccco4)cc(C(F)(F)F)n3n2)c1C,2,20,5.0*,0,1,-1
Cc1cccc(CNC2CCN(c3ccc(C(=O)N4CCCC(O)C4)cc3)CC2)n1 (stereo not drawn),6,-8,6.7*,0,0,0
CC(=O)C1=C(C)NC(SCC(=O)c2ccc([N+](=O)[O-])cc2)=C(C#N)C1c1ccccc1 (stereo not drawn),-6,-11,0,0,.,.
CC(C)CNc1nccn2c(-c3cccc(O)c3)cnc12,-2,-6,0,0,.,.
O=C(Nc1ccc2c(c1)OCO2)C1CC12CCN(C(=O)c1ccc(-c3ccco3)cc1)CC2 (stereo not drawn),-1,5,5.5*,0,-1,0
O=C(Nc1ccc(N2CCOCC2)cc1)c1csc(Nc2ccncn2)n1,33,-15,1,0,.,.
Cc1ccccc1NCC(=O)N/N=C\c1cc(Br)cc(Cl)c1O,10,22,9.2*,0,-1,-8
COc1ccc(N2C(=O)/C(=C/c3cccs3)C(=O)NC2=S)c(OC)c1,8,8,5.2*,0,0,2
Cc1c(C(=O)NC(C)C(C)(C)C)oc2ccccc12 (stereo not drawn),16,5,-2,1,.,.
COc1ccc(CCNC(=O)c2cccc(Nc3ccncc3)n2)cc1,-2,2,4,0,.,.
Cc1ccc(OCC(=O)Nc2nnc(S(=O)(=O)NCc3ccccc3)s2)cc1,-9,-26,8.7*,0,1,-1
Oc1ccc2nc(-c3ccccc3)[nH]c2c1,2,-9,-4,0,.,.
SMILES,MITF inh,TEAD-YAP inh,GPR151 ag,FBW7 activator,GPR151 confirm,GPR119 ag
CCOC(=O)C1C(=O)CC(C)(O)C(C(=O)OCC)C1c1ccc2c(c1)OCO2 (stereo not drawn),-2,-3,5.1*,0,-1,-6
Nc1ncnc2c1nc(Br)n2[C@@H]1O[C@H](CO)[C@@H](O)[C@H]1O,-11,-10,-1,0,.,.
CCCNC(=O)c1cccc(Nc2ccnn2C)n1,27,5,0,0,.,.
CCN(CC)C(=O)C1CCCN(c2nc(Nc3cc(OC)c(OC)c(OC)c3)nc(N(CC)CC)n2)C1 (stereo not drawn),-2,-7,14*,0,0,-3
O=C1NC(=S)/C(=C\c2ccccc2F)S1,9,-1,7.2*,0,0,23
CCOc1ccc(/C=N/NC(=O)C(O)c2ccccc2)c(O)c1 (stereo not drawn),9,-6,5.8*,0,1,6
CCc1ccc2oc(-c3cc(N)ccc3Cl)nc2c1,8,-50,-4,0,.,.
Cc1ccc(NC(=O)CN(C)CC(=O)Nc2ccc(F)c(F)c2F)c(Cl)c1,5,-4,-1,0,.,.
Cc1cccc(NC(=O)/C=C/c2ccccc2[N+](=O)[O-])n1,20,-33,-1,0,.,.
CC(NCC(C)(C)CN(C)C)C(=O)Nc1ccccc1 (stereo not drawn),6,5,7.0*,0,1,3
O=S(=O)(O)c1ccc(N=NN2CCNCC2)cc1,-3,-13,0,0,.,.
O=C(Nc1ccc(-c2nc3cccnc3s2)cc1)c1ccccc1,-3,-48,-3,0,.,.
O=c1cc(N2CCOCC2)oc2c(-c3ccccc3)cccc12,5,-7,5.4*!,0,0,-6
O=C(/C=C/c1ccc([N+](=O)[O-])cc1)Nc1ccccc1C(=O)Nc1cccc(C(=O)O)c1,1,-6,4.9*,0,1,18
CCOCCCNC(=O)CCNS(=O)(=O)c1ccc(OC)cc1,-3,3,0,0,.,.
CCN(Cc1c(C(=O)OC)nnn1-c1nonc1N)c1ccccc1,12,-6,5.1*,0,-1,-20
COc1ccccc1C(=O)N/N=C/c1cc([N+](=O)[O-])cc(OC)c1O,-10,-21,-1,1,.,.
COc1ccc(-c2nnc3sc(NC(=O)c4ccccc4C)nn23)cc1OC,0,-2,8.8*,0,0,1
O=C(CSc1nc2ccc(NC(=O)c3ccccc3Br)cc2s1)NCc1ccccc1,2,9,-1,0,.,.
CS(=O)(=O)NCCN1CCN(c2ccccc2F)CC1,8,6,3,0,.,.
CCC(=O)NC(c1nnc2n1CCN(Cc1ccccc1-c1ccco1)CC2)C(C)C (stereo not drawn),4,-6,0,0,.,.
